Laboratory results: PubChem BioAssay AID1159580 (chemical genetic matrix, 2015)
Values joined by “and” are separate entries in the source; they are usually repeats but may differ in a detail not shown here. Equal entries are not always repeated. Screen size: about 5,500 compounds; about 2,000 (36%) were called active. Not shown: some 18% with an inconclusive outcome. The list shows a part of the results. A number with no mark means an inactive call. Rule as the data show it: active = normalized growth mostly below about 0.91 (no sharp cut-off); inconclusive = no clear call, values can overlap the other calls; inactive = mostly above about 0.92.

Assay: chemical genetic growth profiling, strain panel (AID 1159580);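 also: tested at 20 µM; growth read once vehicle control cultures reached saturation at 30 °C; 1 = growth at the plate median or of vehicle wells; lower values mean less growth of the strain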
Conditions: S. cerevisiae deletion strains, growth OD

Question: For `Oc1cc(O)c2c(c1)O[C@H](c1ccc(O)c(O)c1)[C@H](O)C2`, which normalized growth (locus YAL021C, strain ccr4, hits give low values) is on record?
Answer: 1.02

Question: And the normalized growth (locus YAL026C, strain drs2, hits give low values)?
Answer: 1.01

Question: And the normalized growth (locus YAL030W, strain snc1, hits give low values)?
Answer: 1

Question: What about the normalized growth (locus YBL061C, strain skt5, hits give low values) of the same compound?
Answer: 1.02

Question: What about the normalized growth (locus YBR009C, strain hhf1, hits give low values) of the same compound?
Answer: 1.02

Question: What about the normalized growth (locus YBR021W, strain FUR4, hits give low values) of the same compound?
Answer: 1.21 [resistant] (active)

Question: What about the normalized growth (locus YBR023C, strain chs3, hits give low values) of the same compound?
Answer: 1.01

Question: And the normalized growth (locus YBR171W, strain sec66, hits give low values)?
Answer: 1.02

Question: And the normalized growth (locus YBR229C, strain ROT2, hits give low values)?
Answer: 1

Question: And the normalized growth (locus YBR231C, strain swc5, hits give low values)?
Answer: 1.02

Question: What about the normalized growth (locus YBR279W, strain paf1, hits give low values) of the same compound?
Answer: 1.01

Question: What about the normalized growth (locus YCL011C, strain gbp2, hits give low values) of the same compound?
Answer: 1.01

Question: What about the normalized growth (locus YCL016C, strain dcc1, hits give low values) of the same compound?
Answer: 1

Question: And the normalized growth (locus YCL029C, strain bik1, hits give low values)?
Answer: 0.976

Question: And the normalized growth (locus YCL061C, strain MRC1, hits give low values)?
Answer: 1.01

Question: And the normalized growth (locus YCL069W, strain vba3, hits give low values)?
Answer: 1.01

Question: And the normalized growth (locus YCR088W, strain abp1, hits give low values)?
Answer: 1.01

Question: And the normalized growth (locus YDL005C, strain med2, hits give low values)?
Answer: 1.01

Question: What about the normalized growth (locus YDL035C, strain GPR1, hits give low values) of the same compound?
Answer: 1.03

Question: And the normalized growth (locus YDL040C, strain nat1, hits give low values)?
Answer: 0.998

Question: And the normalized growth (locus YDL074C, strain BRE1, hits give low values)?
Answer: 1

Question: And the normalized growth (locus YDL101C, strain DUN1, hits give low values)?
Answer: 1

Question: What about the normalized growth (locus YDL185W, strain tfp1, hits give low values) of the same compound?
Answer: 0.953

Question: And the normalized growth (locus YDL192W, strain arf1, hits give low values)?
Answer: 0.992

Question: What about the normalized growth (locus YDR001C, strain nth1, hits give low values) of the same compound?
Answer: 1

Question: What about the normalized growth (locus YDR069C, strain doa4, hits give low values) of the same compound?
Answer: 1

Question: And the normalized growth (locus YDR101C, strain arx1, hits give low values)?
Answer: 0.986

Question: What about the normalized growth (locus YDR137W, strain rgp1, hits give low values) of the same compound?
Answer: 1.02

Question: And the normalized growth (locus YDR150W, strain NUM1, hits give low values)?
Answer: 0.984

Question: What about the normalized growth (locus YDR159W, strain sac3, hits give low values) of the same compound?
Answer: 1.06

Question: And the normalized growth (locus YDR162C, strain NBP2, hits give low values)?
Answer: 1.03

Question: What about the normalized growth (locus YDR195W, strain ref2) of the same compound?
Answer: 0.968

Question: And the normalized growth (locus YDR297W, strain sur2, hits give low values)?
Answer: 1.01

Question: And the normalized growth (locus YDR318W, strain mcm21, hits give low values)?
Answer: 0.995

Question: What about the normalized growth (locus YDR334W, strain swr1, hits give low values) of the same compound?
Answer: 1.01

Question: What about the normalized growth (locus YDR335W, strain msn5, hits give low values) of the same compound?
Answer: 0.994

Question: And the normalized growth (locus YDR388W, hits give low values)?
Answer: 0.995

Question: What about the normalized growth (locus YDR392W, strain spt3, hits give low values) of the same compound?
Answer: 1.01

Question: What about the normalized growth (locus YDR502C, strain sam2, hits give low values) of the same compound?
Answer: 1.01

Question: What about the normalized growth (locus YEL003W, strain gim4, hits give low values) of the same compound?
Answer: 1.01

Question: And the normalized growth (locus YEL037C, strain rad23, hits give low values)?
Answer: 1.02

Question: And the normalized growth (locus YEL061C, strain CIN8 (second series), hits give low values)?
Answer: 1

Question: And the normalized growth (locus YEL061C, strain CIN8, hits give low values)?
Answer: 0.994

Question: What about the normalized growth (locus YER015W, strain faa2, hits give low values) of the same compound?
Answer: 1

Question: And the normalized growth (locus YER016W, strain bim1, hits give low values)?
Answer: 1.01

Question: And the normalized growth (locus YER110C, hits give low values)?
Answer: 0.969

Question: What about the normalized growth (locus YER111C, strain swi4, hits give low values) of the same compound?
Answer: 1

Question: What about the normalized growth (locus YER155C, strain BEM2 (second series), hits give low values) of the same compound?
Answer: 1.02

Question: What about the normalized growth (locus YER155C, strain BEM2, hits give low values) of the same compound?
Answer: 1

Question: What about the normalized growth (locus YER167W, strain BCK2, hits give low values) of the same compound?
Answer: 1.02

Question: What about the normalized growth (locus YFR010W, strain ubp6, hits give low values) of the same compound?
Answer: 1.01

Question: What about the normalized growth (locus YGL078C, strain dbp3, hits give low values) of the same compound?
Answer: 0.997

Question: And the normalized growth (locus YGL086W, strain mad1, hits give low values)?
Answer: 0.994

Question: What about the normalized growth (locus YGL167C, strain pmr1, hits give low values) of the same compound?
Answer: 1.01

Question: What about the normalized growth (locus YGL173C, strain kem1, hits give low values) of the same compound?
Answer: 1.01

Question: What about the normalized growth (locus YGL227W, strain vid30, hits give low values) of the same compound?
Answer: 1.01

Question: And the normalized growth (locus YGL240W, strain doc1, hits give low values)?
Answer: 1.04

Question: And the normalized growth (locus YGL248W, strain PDE1, hits give low values)?
Answer: 1

Question: What about the normalized growth (locus YGL253W, strain hxk2, hits give low values) of the same compound?
Answer: 1.02

Question: What about the normalized growth (locus YGR135W, strain pre9, hits give low values) of the same compound?
Answer: 1.01

Question: What about the normalized growth (locus YGR252W, strain gcn5, hits give low values) of the same compound?
Answer: 1.13

Question: And the normalized growth (locus YHR013C, strain ard1, hits give low values)?
Answer: 0.995

Question: What about the normalized growth (locus YHR027C, strain rpn1, hits give low values) of the same compound?
Answer: 1.01

Question: And the normalized growth (locus YHR030C, strain SLT2, hits give low values)?
Answer: 1 and 0.992

Question: And the normalized growth (locus YHR079C, strain IRE1 (second series), hits give low values)?
Answer: 0.975

Question: And the normalized growth (locus YHR079C, strain IRE1, hits give low values)?
Answer: 0.992

Question: What about the normalized growth (locus YHR094C, strain hxt1, hits give low values) of the same compound?
Answer: 0.992

Question: And the normalized growth (locus YHR129C, strain ARP1, hits give low values)?
Answer: 1

Question: And the normalized growth (locus YHR142W, strain chs7, hits give low values)?
Answer: 1.02

Question: And the normalized growth (locus YHR200W, strain rpn10, hits give low values)?
Answer: 0.983

Question: What about the normalized growth (locus YIL066C, strain RNR3, hits give low values) of the same compound?
Answer: 1.01

Question: And the normalized growth (locus YIL073C, strain SPO22, hits give low values)?
Answer: 0.997

Question: And the normalized growth (locus YIL125W, strain kgd1, hits give low values)?
Answer: 0.996

Question: What about the normalized growth (locus YIR030C, strain dcg1, hits give low values) of the same compound?
Answer: 0.986

Question: What about the normalized growth (locus YJL092W, strain hpr5, hits give low values) of the same compound?
Answer: 1.02

Question: And the normalized growth (locus YJL095W, strain BCK1 (second series), hits give low values)?
Answer: 1.01

Question: What about the normalized growth (locus YJL095W, strain BCK1, hits give low values) of the same compound?
Answer: 0.984 and 1

Question: And the normalized growth (locus YJL115W, strain asf1, hits give low values)?
Answer: 1

Question: And the normalized growth (locus YJL129C, strain trk1, hits give low values)?
Answer: 1.02

Question: And the normalized growth (locus YJL134W, strain LCB3, hits give low values)?
Answer: 0.991

Question: What about the normalized growth (locus YJL154C, strain vps35, hits give low values) of the same compound?
Answer: 1.01

Question: And the normalized growth (locus YJL164C, strain tpk1, hits give low values)?
Answer: 1

Question: What about the normalized growth (locus YJL166W, strain qcr8, hits give low values) of the same compound?
Answer: 1.02

Question: What about the normalized growth (locus YJL168C, strain set2, hits give low values) of the same compound?
Answer: 0.98

Question: And the normalized growth (locus YJL187C, strain SWE1 (second series), hits give low values)?
Answer: 0.994

Question: What about the normalized growth (locus YJL187C, strain SWE1, hits give low values) of the same compound?
Answer: 1
